Only some compounds are listed: those with a hit (about 2.7% of all), similar ones and a draw of the others.
PAFAH1B2 FP inh – blocks human PAF acetylhydrolase 1b catalytic subunit 2 | 340,000 compounds, 1.2% hits | inhibition, % at 3.39 µM | recombinant PAFAH1B2, FP-rhodamine activity probe, fluorescence polarization | P68402;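 active = inhibition above the mean of all tested compounds plus 3 SD, cut at about 24% in these data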
Target sequence (P68402 whole entry, looked up): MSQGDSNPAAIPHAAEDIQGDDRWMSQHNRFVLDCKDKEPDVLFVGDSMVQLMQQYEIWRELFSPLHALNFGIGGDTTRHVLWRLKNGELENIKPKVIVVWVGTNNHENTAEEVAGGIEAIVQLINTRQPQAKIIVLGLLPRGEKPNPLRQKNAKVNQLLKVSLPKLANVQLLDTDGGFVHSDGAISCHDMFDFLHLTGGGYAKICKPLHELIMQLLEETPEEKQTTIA
PAFAH2 inh – inhibitors of human PAFAH2; 340,000 compounds, 0.99% hits; recombinant PAFAH2, FP-rhodamine activity probe, fluorescence polarization; Q99487; inhibition, % at 3.39 µM; AID 492956;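 active = inhibition above the mean over all tested compounds plus 3 SD, cut at about 30% in these data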;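 note: inhibitors block probe labeling of enzyme so polarization drops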
pPAFAH inh – pPAFAH (human) enzyme inhibition | recombinant pPAFAH, FP-rhodamine probe fluorescence polarization | inhibition, % at 3.39 µM | 330,000 compounds, 1.5% hits | AID 463082;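 active = inhibition above the mean inhibition across the screen plus 3 SD, cut at about 25% in these data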;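 note: inhibitors block binding of the rhodamine activity-based probe so polarization drops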
PAFAH1B3 inh – PAFAH1B3 (human) inhibition; recombinant PAFAH1B3, FP-rhodamine probe, fluorescence polarization; AID 492972; inhibition, % at 3.39 µM; 340,000 compounds, 0.28% hits;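 active = inhibition above the screen-wide average of all tested compounds plus 3 SD, cut at about 25% in these data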
Target sequence (Q15102 whole entry, looked up): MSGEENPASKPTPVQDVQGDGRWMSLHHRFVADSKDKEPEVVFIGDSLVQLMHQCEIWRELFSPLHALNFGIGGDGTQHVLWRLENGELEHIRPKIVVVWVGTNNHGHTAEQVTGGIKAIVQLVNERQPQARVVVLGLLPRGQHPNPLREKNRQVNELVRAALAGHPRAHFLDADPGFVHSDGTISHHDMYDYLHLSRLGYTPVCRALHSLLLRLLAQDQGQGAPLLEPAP
TCR CD3 inh – inhibitors of human TCR-CD3 interaction; inhibition, % at 9.4 µM; TAMRA-labeled TCR probe fluorescence, biochemical; 360,000 compounds, 0.37% hits; AID 651800; in the data active = inhibition above about 19%;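 note: recombinant mutant TCR 2C K166C tagged with TAMRA read by polarization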
Large screens that a line does not name were inactive.

COc1cc(OC)cc(C(=O)OCC(=O)Nc2cccc(C(C)=O)c2)c1	none
CN(c1ccccc1)S(=O)(=O)c1cccc(C(=O)OCC(=O)NCc2ccccc2)c1	none
CC(C)NCC#CCOc1ccc(Cl)cc1	PAFAH1B2 FP inh 30
CCC(CC)C1C(C#N)=C(N)Oc2cc(C)oc(=O)c21 (stereo not given)	none
O=C(O)CCCN1C(=O)C2C3CC(C2C1=O)C1C(c2ccccc2)c2sc(=O)n(-c4ccccc4)c2SC31 (stereo not given)	none
CC(C)(C)c1ccc(CCC(CC(=O)O)CC(=O)O)cc1	PAFAH1B2 FP inh 27
CC(C)Cn1c(-c2cc([N+](=O)[O-])ccc2Cl)nc2c1c(=O)[nH]c(=O)n2Cc1ccccc1	pPAFAH inh 25
O=C(O)CN1C(=O)C2C3CC(C2C1=O)C1C(c2ccccc2)c2sc(=O)[nH]c2SC31 (stereo not given)	PAFAH1B2 FP inh 72
O=C(CSc1nccc(=O)[nH]1)Nc1cccc(S(=O)(=O)N2CCOCC2)c1	pPAFAH inh 29.9
Cc1ccc(CS/C(Nc2ccccc2C)=C(\C#N)C(=O)NCc2ccco2)c(C)c1	pPAFAH inh 28
O=C(O)c1ccccc1C(=O)NCCc1c(C(=O)O)[nH]c2ccc(Cl)cc12	PAFAH1B2 FP inh 33
CC(=O)c1ccc(S(=O)(=O)NCCc2cn3ccc(C)cc3n2)cc1	none
CC1(C(=O)NS(=O)(=O)Cc2ccccc2)CCN1C(=O)CCc1ccccc1 (stereo not given)	none (no result: PAFAH1B2 FP inh, PAFAH2 inh, pPAFAH inh, PAFAH1B3 inh)
Cc1ccc(S(=O)(=O)N2CCC(=O)N(C(COC(=O)Nc3ccccc3)Cc3ccccc3)CC2)cc1 (stereo not given)	PAFAH1B2 FP inh 34.8
CC(Oc1ccccc1)C(=O)N=C1SC2CS(=O)(=O)CC2N1Cc1ccc(F)cc1 (stereo not given)	pPAFAH inh 26.1
C[C@@H]1CN([C@H](C)CO)C(=O)CCCn2nncc2CO[C@H]1CN(C)C	none (no result: PAFAH1B2 FP inh, PAFAH2 inh, pPAFAH inh, PAFAH1B3 inh)
COC(=O)Cc1cn(-c2ncc(C(F)(F)F)cc2Cl)c2ccccc12	none
CC1CCCC(NC(=O)COC(=O)c2ccc3ccccc3n2)C1C (stereo not given)	none
Cc1ccc(S(=O)(=O)N2CCCC2)cc1C(=O)N1CCC(C)CC1	none
CC1(C(=O)Nc2cccc3c2CCCC3)CCN1C(=O)c1cccc(F)c1 (stereo not given)	none (no result: PAFAH1B2 FP inh, PAFAH2 inh, pPAFAH inh, PAFAH1B3 inh)
Cc1cccnc1NC(=O)c1cccc(S(=O)(=O)N2CCCc3ccccc32)c1	PAFAH1B2 FP inh 28.8
CCN(Cc1ccccc1)C(=O)CCc1nnc(CCCc2ccccc2)o1	PAFAH1B2 FP inh 26.0
Cc1ccccc1SCC(=O)NNC(=O)c1ccncc1	none
Cc1ccc(SCC(=O)Nc2cc([N+](=O)[O-])ccc2O)cc1	PAFAH1B2 FP inh 82.0, PAFAH2 inh 49.1
COc1cccc(/C=N/NC(=O)c2[nH]c(C)c(C(=O)N/N=C/c3cccc(OC)c3O)c2C)c1O	pPAFAH inh 28, PAFAH1B3 inh 45
CCc1c(O)nc(SCC(=O)c2ccccc2)n(-c2ccccc2)c1=O	pPAFAH inh 26
CCNc1ccc(C(=O)OCC(=O)NCc2ccc(C)cc2)cc1[N+](=O)[O-]	none
COc1ccc(/C=C2\SC(=N)N(c3nccs3)C2=O)cc1OC	none
O=C1CSC(c2ccccc2O)N1Cc1ccccc1 (stereo not given)	PAFAH1B2 FP inh 25
Cc1ccccc1-n1c(C)cc(/C=C(\C#N)C(=O)NCC2CCCO2)c1C (stereo not given)	pPAFAH inh 26
O=C(CCn1c(=O)[nH]c2ccccc2c1=O)N1CCN(c2cccc(C(F)(F)F)c2)CC1	PAFAH1B2 FP inh 31
O=C(Nc1ccc2c(c1)CCC2)Nc1ccc2c(c1)OCO2	pPAFAH inh 25
COc1ccc(CC(=O)OCC(=O)Nc2ccc3c(c2)OCO3)cc1	none
Cc1cccc(NS(=O)(=O)c2cccc(C(=O)N3CCCC3)c2)c1	pPAFAH inh 27.4
O=C(Nc1nnc(SCc2ccc(F)cc2)s1)C1CC(=O)N(c2ccc3c(c2)OCCO3)C1 (stereo not given)	pPAFAH inh 26
Cc1ccn2cc(CCNS(=O)(=O)c3ccc([N+](=O)[O-])cc3)nc2c1	pPAFAH inh 30.4
CCCCCN(C(=O)CCC(=O)OC(C)C(=O)Nc1ccccc1C)c1c(N)n(CCCC)c(=O)[nH]c1=O (stereo not given)	none (no result: PAFAH1B2 FP inh, PAFAH2 inh, pPAFAH inh, PAFAH1B3 inh)
COc1ccc(S(=O)(=O)Nc2ccc3c(c2)C(=O)N([C@H](C)CO)C[C@H](C)[C@@H](CN(C)S(=O)(=O)c2ccccc2)O3)cc1	PAFAH1B2 FP inh 40
N#CC1=C(S)N(c2ccc(F)cc2)C(c2cccs2)NC1=O (stereo not given)	none (no result: pPAFAH inh)
COc1ccc(NS(=O)(=O)c2cc(C(=O)N3CCCCCC3)ccc2C)cc1	none
CC(=O)Nc1cccc(NC(=O)CSc2ncc(C(=O)Nc3ccccc3)c(=O)n2C)c1	none
Cc1ccc(C(=O)OCC(=O)c2c[nH]c3ccccc23)cc1NC(=O)c1ccco1	none
Cc1cccc(-n2nc3c(c2NC(=O)c2ccco2)CS(=O)C3)c1C (stereo not given)	none
CC1(C)C[C@H](O)[C@@]23C[C@@H](OC2=O)[C@]2(C)C(=CCC4[C@@]5(C)CC[C@H](O)C(C)(C)C5CC[C@]42C)[C@@H]3C1 (stereo not given in full)	none (no result: PAFAH1B2 FP inh, PAFAH2 inh, PAFAH1B3 inh, TCR CD3 inh)
Cc1ccccc1NC(=O)CSc1n[nH]c(-c2ccco2)n1	none
COc1ccc(C2CC(=O)C(c3cccc(OC)c3)=CN2Cc2ccccc2)cc1 (stereo not given)	none (no result: PAFAH1B2 FP inh, PAFAH2 inh, pPAFAH inh, PAFAH1B3 inh)
O=C(COC(=O)/C=C/c1cccc(Br)c1)NC1CCCCCC1	none
N#CC1=C(N)Oc2c(ccc3cccnc23)C1c1ccccc1 (stereo not given)	none
O=C1CN(C(=O)/C=C/c2ccc(Br)cc2)CCN1	none (no result: pPAFAH inh)
Cc1ccc(C(C(=O)NC2CCCCC2)N(CC2CCCO2)C(=O)CNC(=O)c2cccs2)cc1 (stereo not given)	none
COc1ccc(N(CC(=O)NC2CCCC2)C(=O)CCC(=O)Nc2cc(C)on2)cc1OC	none
Cc1ccc(C(=O)NCc2ccco2)cc1S(=O)(=O)Nc1cccc(C)c1C	pPAFAH inh 33.0
CC(C)(C)c1ccc(C(=O)Nc2cccc3ncccc23)cc1	none
NNC(=O)c1ccc(COc2ccc(Br)cc2)o1	PAFAH1B2 FP inh 25
CCCCCCCc1nc2c(=O)n(C)c3ccccc3c2o1	pPAFAH inh 31
O=C(N/N=C/c1ccc([N+](=O)[O-])o1)c1cc2ccccc2o1	pPAFAH inh 30.4
Oc1c(Cl)cc(CN2CCOCC2)c2cccnc12	pPAFAH inh 27.7
Cc1ccc(/C=C(\C#N)C(=O)NCC2CCCO2)o1 (stereo not given)	none
CCCCc1cc(=O)oc2cc(C)c(CN3CCCC3)c(O)c12	pPAFAH inh 30
N/C(=N\OC(=O)C12CC3CC(CC(C3)C1)C2)c1ccccn1	PAFAH1B2 FP inh 24
Cc1cccc(NC(=O)COC(=O)c2cccc3c2C(=O)c2ccccc2C3=O)c1C	pPAFAH inh 30.6
O=C(O)c1ccc(C=NN=Cc2ccco2)cc1	none (no result: pPAFAH inh)
